According to the supplement of paper PMC8975748:
Structures can show the parent of a compound that is named as a salt.

test system: Saccharomyces cerevisiae BY4741 SeMeCo community; experiment: z-score of subpopulation abundance vs DMSO median, subpopulation auxotrophic for UM; higher = larger share of this subpopulation than in DMSO controls; conditions: 10 µM; 24 h; SM minimal medium; subpopulation (auxotrophy): UM
Description: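 Fluorescent four-plasmid SeMeCo (self-establishing metabolically cooperating S. cerevisiae BY4741 community; plasmids pH-mRuby2, pL-mWasabi, pU-eCFP, pM-TagRFP657) was grown 24 h in minimal SM medium with each Selleck FDA-approved drug at 10 µM in 384-well plates. Cells were fixed and imaged by high-content confocal microscopy. For each auxotrophic subpopulation (and the prototroph), a z-score gives the deviation from the DMSO vehicle-control population median.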

Row | SMILES | z-score of subpopulation abundance
1 | C=CC[N+]1([C@H]2C[C@H]3[C@@H]4CC[C@H]5C[C@H](O)[C@@H](N6CCOCC6)C[C@]5(C)[C@H]4CC[C@]3(C)[C@H]2OC(C)=O)CCCC1 [Rocuronium Bromide] | -0.71
2 | CN(C)c1ccc(O)c2c1C[C@H]1C[C@H]3[C@H](N(C)C)C(=O)C(C(N)=O)=C(O)[C@@]3(O)C(=O)C1=C2O [Minocycline HCl] | 0.25
3 | Nc1ccc(S(=O)(=O)Nc2cnc3ccccc3n2)cc1 [Sulfaquinoxaline sodium] | 1.56
4 | C[C@H]1COc2c(N3CCN(C)CC3)c(F)cc3c(=O)c(C(=O)O)cn1c23 [Levofloxacin] | -0.89
5 | Cc1nc2n(c(=O)c1CCN1CCC(c3noc4cc(F)ccc34)CC1)CCCC2O (stereo not given) [Paliperidone] | 0.49
6 | CCC[C@@H]1C[C@@H](C(=O)N[C@@H]([C@H]2O[C@H](SC)[C@H](OP(=O)(O)O)[C@@H](O)[C@H]2O)[C@H](C)Cl)N(C)C1 [Clindamycin Phosphate] | 1.19
7 | C[C@H]1[C@H](NC(=O)/C(=N\OC(C)(C)C(=O)O)c2csc(N)n2)C(=O)N1S(=O)(=O)O [Aztreonam] | 0.13
8 | Cc1ccsc1/C=C/C1=NCCCN1C [Morantel tartrate] | 0.1
9 | CO/N=C(\C(=O)N[C@@H]1C(=O)N2C(C(=O)O)=C(CSC(=O)c3ccco3)CS[C@H]12)c1csc(N)n1 [Ceftiofur HCl] | 1.05
10 | CNC1CCCN(c2c(F)cc3c(=O)c(C(=O)O)cn(C4CC4)c3c2OC)C1 (stereo not given) [Balofloxacin] | 0.59
11 | C#C[C@]1(O)CC[C@H]2[C@@H]3CCC4=CCCC[C@@H]4[C@H]3CC[C@@]21C [Lynestrenol] | 0.5
12 | O=C(c1ccccc1)c1ccc2n1CCC2C(=O)O (stereo not given) [Ketorolac] | -1.16
13 | O=C1CCc2cc(OCCCCc3nnnn3C3CCCCC3)ccc2N1 [Cilostazol] | -0.9
14 | CC[C@@]1(O)C(=O)OCc2c1cc1n(c2=O)Cc2cc3cc(O)ccc3nc2-1 [(S)-10-Hydroxycamptothecin] | -0.98
15 | CC/C(=C(\c1ccccc1)c1ccc(OCCN(C)C)cc1)c1ccccc1 [Tamoxifen Citrate] | 1.43
16 | Clc1ccc(C(Cn2ccnc2)OCc2c(Cl)cccc2Cl)c(Cl)c1 (stereo not given) [Isoconazole nitrate] | 5.43
17 | Cc1ccc2c(Cl)cc(Cl)c(O)c2n1 [Chlorquinaldol] | -1.95
18 | CN1CCN(c2cc3c(cc2F)c(=O)c(C(=O)O)cn3-c2ccc(F)cc2)CC1 [Difloxacin hydrochloride] | -0.52
19 | CC1(C)[C@H](C(=O)O)N2C(=O)C[C@H]2S1(=O)=O [Sulbactam] | -0.39
20 | Nc1ccc(S(=O)(=O)Nc2ccccn2)cc1 [Sulfapyridine] | -0.75

Row | SMILES | z-score of subpopulation abundance
21 | CCCCCc1ccc(C)cc1O [Amylmetacresol] | -0.13
22 | NC(=O)[C@@H]1CC[C@@H]2CN1C(=O)N2OS(=O)(=O)O [Avibactam sodium] | 0.5
23 | N#Cc1ccc2[nH]cc(CCCCN3CCN(c4ccc5oc(C(N)=O)cc5c4)CC3)c2c1 [Vilazodone] | -0.2
24 | O=C1C(CC[S+]([O-])c2ccccc2)C(=O)N(c2ccccc2)N1c1ccccc1 (racemic) [(+/-)-Sulfinpyrazone] | 0.41
25 | Cc1cccc(C)c1NC(=O)C1CCCCN1C (stereo not given) [Mepivacaine] | 0.24
26 | NC(=N\CCCCCC/N=C(N)/N=C(\N)Nc1ccc(Cl)cc1)/N=C(\N)Nc1ccc(Cl)cc1 [Chlorhexidine diacetate] | -1.2
27 | COc1ccc(CN2CCN(C(c3ccc(F)cc3)c3ccc(F)cc3)CC2)c(OC)c1OC [Lomerizine 2HCl] | -0.33
28 | COc1ccc([C@@H]2Sc3ccccc3N(CCN(C)C)C(=O)[C@@H]2OC(C)=O)cc1 [Diltiazem HCl] | -0.21
29 | CN(C)CCCN1c2ccccc2Sc2ccc(Cl)cc21 [Chlorpromazine HCl] | 0.5
30 | Cc1nc2n(c(=O)c1CCN1CCC(c3noc4cc(F)ccc34)CC1)CCCC2 [Risperidone] | 0.87
31 | COc1cc(C(C)=O)ccc1OCCCN1CCC(c2noc3cc(F)ccc23)CC1 [Iloperidone] | -0.39
32 | CNCc1cc(-c2ccccc2F)n(S(=O)(=O)c2cccnc2)c1 [Vonoprazan Fumarate (TAK-438)] | -0.09
33 | NC(=NCCCCCCN=C(N)N=C(N)Nc1ccc(Cl)cc1)N=C(N)Nc1ccc(Cl)cc1 [Chlorhexidine?2HCl] | -3.13
34 | CC[C@H](C)[C@H](N)C1=N[C@H](C(=O)N[C@@H](CC(C)C)C(=O)N[C@H](CCC(=O)O)C(=O)N[C@H](C(=O)N[C@H]2CCCCNC(=O)[C@H](CC(N)=O)NC(=O)[C@@H](CC(=O)O)NC(=O)[C@H](Cc3cnc[nH]3)NC(=O)[C@@H](Cc3ccccc3)NC(=O)[C@H]([C@@H](C)CC)NC(=O)[C@@H](CCCN)NC2=O)[C@@H](C)CC)CS1 [Bacitracin] | 0.03
35 | O=C1NCC2(CCN(CCc3ccccc3)CC2)O1 [Fenspiride HCl] | 0.21
36 | CCCCCCCN(CC)CCCC(O)c1ccc(NS(C)(=O)=O)cc1 (stereo not given) [Ibutilide Fumarate] | 0.25
37 | CCCCNc1ccc(C(=O)OCCN(C)C)cc1 [Tetracaine HCl] | 0.04
38 | COCC1=C(C(=O)OC(C)OC(=O)OC(C)C)N2C(=O)[C@@H](NC(=O)/C(=N\OC)c3csc(N)n3)[C@H]2SC1 (stereo not given in full) [Cefpodoxime proxetil] | 0.01
39 | CC[C@@H]1C(=O)OC[C@@H]1Cc1cncn1C [Pilocarpine HCl] | -0.51
40 | CN(Cc1cnc2nc(N)nc(N)c2n1)c1ccc(C(=O)N[C@@H](CCC(=O)O)C(=O)O)cc1 [Methotrexate] | -4.22
